The values that follow come from PubChem BioAssay (NCATS).

“And” between values parts separate entries of the source, which are not always exact repeats. Identical values can stand only once. Results filed as inconclusive are left out. Unmarked numbers belong to inactive results. The source made the active and inactive calls. Unless noted, the call rests on the fitted dose curve.

In assay [1] the target is Estrogen receptor (Homo sapiens) (UniProt P03372). The assay can be described thus: qHTS assay for small molecule agonists of estrogen receptor alpha signaling (AID 588514).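 Further: 0% = vehicle only and 100% = reference agonist; nearly all actives have a fitted effect of over 70% in size.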 The settings on record: ER-alpha-UAS-bla HEK293, beta-lactamase ratio, 18 h; series mostly up to 76.8 µM. The procedure, abridged:
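Read-out: CCF4 fluorescence from a beta-lactamase reporter in ER-alpha-UAS-bla HEK 293 cells after 18 hrs of compound exposure at 37 C. Normalized to 20 nM 17-beta-estradiol (100%) and DMSO (0%).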

Assay [2] concerns the target Glucocorticoid receptor (Homo sapiens) (UniProt P04150). The assay is described as follows: qHTS assay for small molecule agonists of glucocorticoid receptor signaling (AID 588532; active means well fitted curve in the direction sought with a large enough effect in the signal ratio, with a control signal flat; the % refers to the signal ratio;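 further: 100% = dexamethasone at 0.1 µM and 0% = DMSO only wells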). Particulars: HeLa MMTV-bla, beta-lactamase ratio, agonist, 18 h; hits give high values; percent of dexamethasone control, DMSO zero. The procedure, abridged:
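MMTV-bla HeLa beta-lactamase reporter cells in 1% charcoal/dextran FBS medium, compounds up to 92 uM for 18 h at 37 C, CCF4 readout; normalized to 0.1 uM dexamethasone (100%), EC50 and efficacy from Hill fits.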
(In general: Quantitative high-throughput screening tests each substance at several concentrations.)

Assay [3] has the same target. The assay is described as follows: qHTS assay for small molecule antagonists of glucocorticoid receptor signaling (AID 588533; active means well fitted inhibition curve with a large enough effect in the signal ratio, with a control signal flat, not every such curve was filed as active; the % refers to the signal ratio;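 further: cells stimulated with 2 nM dexamethasone as agonist; on the % scale 0 is the no-effect control and ±100 the full control effect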). Particulars: HeLa MMTV-bla, GRE beta-lactamase ratio, antagonist mode, 18 h; series mostly up to 76.8 µM. An outline of the steps:
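Antagonist-mode qHTS: compound titrations added to GRE-bla HeLa cells, then dexamethasone 2 nM final; 18 h, 37 C. CCF4 FRET fluorescence normalized to dexamethasone and DMSO; IC50 from Hill fit.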

Assay [4] has as its target Peroxisome proliferator-activated receptor gamma (Homo sapiens) (UniProt P37231). The assay is described as follows: qHTS assay for small molecule antagonists of peroxisome proliferator-activated receptor gamma signaling (AID 588537; active means well fitted inhibition curve with a large enough effect in the signal ratio, with a control signal flat, not every such curve was filed as active; the % refers to the signal ratio;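 further: reporter cells co-stimulated with 50 nM rosiglitazone agonist during compound treatment; % of control where 0% means no effect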). The settings on record: HEK293 PPARg-UAS-bla, beta-lactamase ratio, antagonist mode; series mostly up to 76.8 µM. The procedure, abridged: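 Read-out: CCF4 fluorescence (ex 405, em 460/530 nm) after 2 h at RT. Cells were HEK293 carrying a UAS-bla reporter and treated 16 h at 37 C with compound plus rosiglitazone (50 nM final). Normalized to rosiglitazone and DMSO.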

Assay [5] has as its target Thyroid hormone receptor beta (Homo sapiens) (UniProt P10828). The assay is described as follows: qHTS assay for small molecule antagonists of thyroid hormone receptor beta signaling (AID 588547; active means well fitted inhibition curve with a large enough effect in the signal ratio, with a control signal flat, not every such curve was filed as active; the % refers to the signal ratio;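 further: cells stimulated with 0.4 nM T3 agonist during compound exposure; on the % scale 0 is the no-effect control and ±100 the full control effect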). The settings on record: TR-UAS-bla HEK293, beta-lactamase ratio, antagonist mode, 18 h. An outline of the steps: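 TR-UAS-bla GripTite HEK293 cells in 2% charcoal/dextran FBS medium; compounds 0.59 nM to 92 uM with T3 at 0.4nM final, 18 h at 37 C. Beta-lactamase read by CCF4 fluorescence (460/530 nm); Hill fits gave IC50 and efficacy.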

Assay [6] deals with Androgen receptor (Homo sapiens) (UniProt P10275). The assay is described as follows: qHTS assay for small molecule agonists of androgen receptor signaling (AID 588515; active means well fitted curve in the direction sought with a large enough effect in the signal ratio, with a control signal flat; the % refers to the signal ratio; further: on the % scale 0 is the no-effect control and ±100 the full control effect). The settings on record: AR-UAS-bla HEK293, beta-lactamase ratio, agonist 16 h; activation: hits give high values. The procedure, abridged: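 Stimulation of an AR-responsive β-lactamase reporter in GripTite HEK293 cells was measured after 16 h compound exposure at 37 °C, via CCF4 fluorescence after 2 h RT. EC50 from Hill fits, normalized to R1881 at 30 nM.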

For assay [7] the target is unchanged. The assay can be described thus: qHTS assay for small molecule antagonists of androgen receptor signaling (AID 588516; active means well fitted curve in the direction sought with a large enough effect in the signal ratio, with a control signal flat, not every such curve was filed as active; the % refers to the signal ratio; further: on the % scale 0 is the no-effect control and ±100 the full control effect). Particulars: AR-UAS-bla HEK293, beta-lactamase ratio, antagonist mode, 16 h; series mostly up to 76.8 µM. The procedure, abridged:
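HEK293 AR-UAS-bla cells, 10% dialyzed FBS medium; cpd titration + R1881 10 nM final, 16 h 37 C; CCF4 2 h RT; FRET ratio; IC50/efficacy via Hill fit.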

A short description of assay [8]: qHTS assay for small molecule agonists of the antioxidant response element (ARE) signaling pathway (AID 651741; active means well fitted activation curve with a large enough effect in the signal ratio; the % refers to the signal ratio; further: potency means the concentration at half of the fitted maximal effect; on activation: % of control where 0% means no effect). Particulars: HepG2 ARE-bla reporter, beta-lactamase FRET ratio, 16 h; series mostly up to 96 µM. The procedure, abridged:
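HepG2 ARE-bla reporter cells, 2,000/well; 5 h settle at 37 C/5% CO2; compound pin transfer (23 nL, DMSO); 16 h at 37 C; LiveBLAzer B/G FRET substrate, 2 h RT; fluorescence intensity read.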

The target in assay [9] is Bile acid receptor (Homo sapiens) (UniProt Q96RI1). The assay is described as follows: qHTS assay for small molecule antagonists of farnesoid X receptor signaling (AID 588526). Further: on the % scale 0 is the no-effect control and ±100 the full control effect. Particulars: HEK293T FXR-UAS-bla, beta-lactamase ratio, antagonist mode; series mostly up to 76.7 µM. An outline of the steps:
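Antagonist mode: titrated compounds tested against chenodeoxycholic acid stimulation (normalized to 50 uM CDCA and DMSO) in GeneBLAzer HEK293T cells for 16 h. Beta-lactamase read by CCF4 fluorescence; IC50 from Hill fits.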

Chain of Peroxisome proliferator-activated receptor gamma (Homo sapiens) (P37231 whole entry, looked up): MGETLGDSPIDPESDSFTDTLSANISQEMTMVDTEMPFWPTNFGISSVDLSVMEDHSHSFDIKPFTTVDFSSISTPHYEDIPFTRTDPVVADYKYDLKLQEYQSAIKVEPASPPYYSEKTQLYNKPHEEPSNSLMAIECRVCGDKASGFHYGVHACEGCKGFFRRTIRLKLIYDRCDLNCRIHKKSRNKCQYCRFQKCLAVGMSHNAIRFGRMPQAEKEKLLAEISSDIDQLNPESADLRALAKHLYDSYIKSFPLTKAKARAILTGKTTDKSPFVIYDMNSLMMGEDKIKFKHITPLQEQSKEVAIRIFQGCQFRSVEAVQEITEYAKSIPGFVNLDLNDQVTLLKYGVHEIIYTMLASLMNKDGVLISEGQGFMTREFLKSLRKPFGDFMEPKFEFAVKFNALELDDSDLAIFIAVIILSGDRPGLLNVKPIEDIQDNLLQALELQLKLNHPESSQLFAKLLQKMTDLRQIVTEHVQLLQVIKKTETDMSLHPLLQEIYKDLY
Chain of Bile acid receptor (Homo sapiens) (Q96RI1 whole entry, looked up): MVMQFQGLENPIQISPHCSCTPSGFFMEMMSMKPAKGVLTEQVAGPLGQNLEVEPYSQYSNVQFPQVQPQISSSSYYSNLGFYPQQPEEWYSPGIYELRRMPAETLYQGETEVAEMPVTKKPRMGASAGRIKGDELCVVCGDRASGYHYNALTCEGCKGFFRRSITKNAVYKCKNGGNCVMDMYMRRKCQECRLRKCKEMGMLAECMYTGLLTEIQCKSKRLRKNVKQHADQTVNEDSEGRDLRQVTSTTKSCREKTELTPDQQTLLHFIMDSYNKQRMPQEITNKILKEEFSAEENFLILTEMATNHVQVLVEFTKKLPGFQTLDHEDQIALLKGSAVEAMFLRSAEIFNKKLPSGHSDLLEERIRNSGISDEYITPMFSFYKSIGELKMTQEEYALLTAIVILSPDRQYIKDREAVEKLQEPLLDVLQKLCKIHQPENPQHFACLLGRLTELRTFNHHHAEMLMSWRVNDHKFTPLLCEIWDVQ
Chain of Estrogen receptor (Homo sapiens) (P03372 whole entry, looked up): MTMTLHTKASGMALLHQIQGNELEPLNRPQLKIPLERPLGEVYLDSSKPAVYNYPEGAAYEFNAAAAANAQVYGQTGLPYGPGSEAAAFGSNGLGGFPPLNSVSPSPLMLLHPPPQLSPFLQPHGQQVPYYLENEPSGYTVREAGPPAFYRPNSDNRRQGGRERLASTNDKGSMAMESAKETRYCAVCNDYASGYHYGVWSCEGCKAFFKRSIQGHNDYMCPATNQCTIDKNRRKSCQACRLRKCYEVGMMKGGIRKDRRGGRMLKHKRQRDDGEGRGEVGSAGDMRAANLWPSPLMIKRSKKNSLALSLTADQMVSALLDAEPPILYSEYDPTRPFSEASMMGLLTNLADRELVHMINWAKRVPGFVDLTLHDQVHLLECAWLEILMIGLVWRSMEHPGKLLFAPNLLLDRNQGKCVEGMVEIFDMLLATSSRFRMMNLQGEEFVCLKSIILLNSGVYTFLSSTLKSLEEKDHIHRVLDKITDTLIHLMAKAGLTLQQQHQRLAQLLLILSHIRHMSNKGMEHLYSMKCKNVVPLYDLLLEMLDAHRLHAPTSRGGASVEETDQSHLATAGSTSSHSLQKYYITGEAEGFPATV
Chain of Androgen receptor (Homo sapiens) (P10275 whole entry, looked up): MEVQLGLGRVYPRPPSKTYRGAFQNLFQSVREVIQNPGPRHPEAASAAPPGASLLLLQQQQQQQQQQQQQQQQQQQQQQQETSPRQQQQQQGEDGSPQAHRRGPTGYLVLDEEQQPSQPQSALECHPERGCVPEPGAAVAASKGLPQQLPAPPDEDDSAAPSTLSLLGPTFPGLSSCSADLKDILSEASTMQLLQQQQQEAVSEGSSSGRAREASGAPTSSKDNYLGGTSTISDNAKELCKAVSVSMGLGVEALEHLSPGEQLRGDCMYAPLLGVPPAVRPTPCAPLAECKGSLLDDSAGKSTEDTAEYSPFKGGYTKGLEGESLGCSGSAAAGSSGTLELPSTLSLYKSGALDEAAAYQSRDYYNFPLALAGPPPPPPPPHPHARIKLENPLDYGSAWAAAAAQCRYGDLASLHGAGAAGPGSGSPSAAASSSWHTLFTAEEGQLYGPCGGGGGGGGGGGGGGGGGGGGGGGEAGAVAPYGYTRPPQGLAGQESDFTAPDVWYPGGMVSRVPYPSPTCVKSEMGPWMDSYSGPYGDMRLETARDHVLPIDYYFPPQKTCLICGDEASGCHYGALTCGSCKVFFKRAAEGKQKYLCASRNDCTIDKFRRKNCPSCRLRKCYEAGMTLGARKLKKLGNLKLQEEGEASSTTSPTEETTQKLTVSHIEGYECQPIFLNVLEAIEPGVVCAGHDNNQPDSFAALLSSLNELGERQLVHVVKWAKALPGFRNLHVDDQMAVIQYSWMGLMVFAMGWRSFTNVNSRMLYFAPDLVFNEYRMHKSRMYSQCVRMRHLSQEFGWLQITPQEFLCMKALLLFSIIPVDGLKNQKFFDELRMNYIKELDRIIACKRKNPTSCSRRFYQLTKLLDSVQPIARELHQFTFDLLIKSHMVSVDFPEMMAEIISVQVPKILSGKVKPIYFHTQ
Chain of Glucocorticoid receptor (Homo sapiens) (P04150 whole entry, looked up): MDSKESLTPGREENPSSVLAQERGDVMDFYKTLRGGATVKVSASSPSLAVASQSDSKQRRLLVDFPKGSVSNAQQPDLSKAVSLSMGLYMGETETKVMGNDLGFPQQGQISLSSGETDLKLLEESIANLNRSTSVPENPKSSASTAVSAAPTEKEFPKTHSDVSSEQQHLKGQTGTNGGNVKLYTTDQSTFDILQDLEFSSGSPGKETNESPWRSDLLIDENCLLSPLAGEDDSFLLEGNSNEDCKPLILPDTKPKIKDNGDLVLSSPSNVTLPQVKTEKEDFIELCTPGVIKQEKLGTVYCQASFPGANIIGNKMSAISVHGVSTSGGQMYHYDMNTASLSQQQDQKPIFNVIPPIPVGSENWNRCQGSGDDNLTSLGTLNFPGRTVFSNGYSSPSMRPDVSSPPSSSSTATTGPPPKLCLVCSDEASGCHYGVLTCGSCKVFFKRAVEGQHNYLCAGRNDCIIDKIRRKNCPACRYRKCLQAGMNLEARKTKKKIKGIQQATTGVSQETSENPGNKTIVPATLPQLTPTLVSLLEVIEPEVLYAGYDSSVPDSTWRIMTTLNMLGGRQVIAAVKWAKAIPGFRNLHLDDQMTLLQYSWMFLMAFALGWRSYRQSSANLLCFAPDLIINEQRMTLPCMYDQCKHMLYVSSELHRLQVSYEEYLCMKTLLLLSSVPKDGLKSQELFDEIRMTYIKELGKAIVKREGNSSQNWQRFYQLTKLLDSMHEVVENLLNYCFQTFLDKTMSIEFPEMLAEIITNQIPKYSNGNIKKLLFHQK
Chain of Thyroid hormone receptor beta (Homo sapiens) (P10828 whole entry, looked up): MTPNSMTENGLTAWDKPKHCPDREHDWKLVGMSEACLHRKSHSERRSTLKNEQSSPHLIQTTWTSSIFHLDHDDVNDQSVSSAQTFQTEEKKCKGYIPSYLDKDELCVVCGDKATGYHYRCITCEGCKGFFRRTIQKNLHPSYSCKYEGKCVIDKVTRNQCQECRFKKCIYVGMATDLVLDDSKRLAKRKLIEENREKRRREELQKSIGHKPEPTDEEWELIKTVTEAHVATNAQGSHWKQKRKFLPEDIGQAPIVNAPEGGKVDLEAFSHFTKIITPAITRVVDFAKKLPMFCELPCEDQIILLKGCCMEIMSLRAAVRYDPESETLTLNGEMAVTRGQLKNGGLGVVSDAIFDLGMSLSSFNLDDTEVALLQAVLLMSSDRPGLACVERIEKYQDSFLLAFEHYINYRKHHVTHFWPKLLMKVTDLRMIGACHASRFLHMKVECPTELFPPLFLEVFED

As to `CC1(C)CC(OC(=O)CCCCCCCCC(=O)OC2CC(C)(C)NC(C)(C)C2)CC(C)(C)N1`, the Potency entry in assay [1] and in assay [3] was “inactive” throughout. For the same compound, the activation in assay [2] is -2.43%.
For `CCCCCCCCCCCCCCCCCC#N`, the Potency entry in assay [1], in assay [3] and in [4] was “inactive” throughout. Also, the activity change % (negative = inhibition) in assay [5] was 11.1%.
For `C=C(C)C(=O)OCC[N+](C)(C)C`, the values for the activation in assay [6] and in [2] were 0.258% and -7.03%, respectively. The outcome in [7] was inactive. For the same compound, the Potency entry in assay [3], in assay [4] and in [8] was “inactive” throughout. In addition, the activity change % (negative = inhibition) in [5] was 5.25%.
`C1CCC2(CCCCO2)OC1`: the Potency entry in assay [1], in [3] and in assay [8] was “inactive” each time. The activation in assay [2] is -8.41%. The activity change % (negative = inhibition) in assay [5] was 7.84%.
`CCCCCCCCCCCCCCCC`: the Potency entry in assay [1] and in assay [3] was “inactive” in each case. Besides, the activity change % (negative = inhibition) in assay [5] is -0.344%.
On to `CC(=O)CC(=O)Nc1ccc(C)cc1C`, for which the activation was 7% in assay [6] and 7.78% in [2]. In [7], the result was inactive. Further, the Potency result in assay [9], in [3] and in assay [8] was “inactive” each time.
For `CC(C)Nc1nc(N)nc(Cl)n1`, in assay [2], the activation is -6.58% and -7.33%. Besides, the Potency entry in assay [3] and in [4] was “inactive” each time. The activity change % (negative = inhibition) in [5] was -8.47% and 11%.
Consider `CCC(C)OC(=O)N1CCCCC1CCO` (stereo not drawn), for which the Potency entry in assay [9], in assay [4] and in assay [8] was “inactive” in each case. Further, in assay [5], the activity change % (negative = inhibition) was -6.45%.
On to `CCCCCCOCCOCCO`, for which the Potency result in assay [9], in assay [3] and in assay [4] was “inactive” in each case. Further, the activation in [2] was -12.5%.
For the compound `COCCOCCOCCOC`, the Potency entry in [9] and in assay [3] was “inactive” in each case. Further, in [2], the activation was -5.4%. Moreover, in assay [5], the activity change % (negative = inhibition) was 2.02%.
As for `CCCCCCCCCCCCc1ccccc1`, the Potency entry in assay [9] was “inactive”.
In the case of `CC(COc1ccc(C(C)(C)C)cc1)OS(=O)OCCCl` (stereo not drawn), the Potency result in [9] was “inactive”. The Potency in assay [8] was 27.3 µM (active).
Regarding `CC(COCC(C)OC(=O)c1ccccc1)OC(=O)c1ccccc1` (stereo not drawn), the Potency result in assay [9], in assay [3], in assay [4] and in assay [8] was “inactive” in each case. Also, the activation in assay [2] was 5.58%. The activity change % (negative = inhibition) in [5] was -7.07%.
